Of roughly 7,900 targets only a part is listed; those with a hit were picked by preference. About 0.6% of all pairs of compound and target were hits.
Key:
Experiment in all cases: log2 fold change, soluble protein after heating vs DMSO (PISA); higher = thermal stabilisation; K562 cells, 10 uM, 30 min; active = over 0.2 and 3.5 SD of the protein, either way, in both replicates (recomputed)
[1] = compound: NC(=O)Nc1cc(-c2cccc(F)c2)sc1C(=O)N[C@H]1CCCNC1
How it was run: (§1)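 K562 cells (2×10^6 cells/mL) were treated with 10 μM compound for 30 min, and aliquots were heated for 3 min over 48°C-58°C. Pooled aliquots were extracted in PBS with 0.5% NP-40 at 4°C, and the supernatant after 21,000xg for 90 min was measured by TMTpro 16plex LC-MS/MS with channel sums equalised. Reported thermal stability, relative to control samples and from duplicates, is a log2 fold change.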

[2] = compound: NC(=O)c1cnc(N[C@@H]2CCCC[C@@H]2N)nc1Nc1cccc(-n2nccn2)c1
How it was run: as §1

[3] = compound: NC1(c2ccc(-c3nc4ccn5c(=O)[nH]nc5c4cc3-c3ccccc3)cc2)CCC1
How it was run: as §1

entinostat = compound: Nc1ccccc1NC(=O)c1ccc(CNC(=O)OCc2cccnc2)cc1 [entinostat]
How it was run: as §1

citarinostat = compound: O=C(CCCCCCNC(=O)c1cnc(N(c2ccccc2)c2ccccc2Cl)nc1)NO [citarinostat]
How it was run: as §1

silmitasertib = compound: O=C(O)c1ccc2c(c1)nc(Nc1cccc(Cl)c1)c1ccncc12 [silmitasertib]
How it was run: as §1

[4] = compound: O=C1NC(=O)C(c2cnc3ccccn23)=C1c1cn2c3c(cc(F)cc13)CN(C(=O)N1CCCCC1)CC2
How it was run: as §1

[5] = compound: c1cc(OCCN2CCCCC2)cc(-c2n[nH]c3ccc(-c4nnc[nH]4)cc23)c1
How it was run: as §1

[6] = compound: NCC(=O)Nc1ccc(-n2nc(C(F)(F)F)cc2-c2ccc3c(ccc4ccccc43)c2)cc1
How it was run: as §1

vorinostat = compound: O=C(CCCCCCC(=O)Nc1ccccc1)NO [vorinostat]
How it was run: as §1

Measured: log2 fold change

DYNC1I2 isoform 2 (UniProt Q13409)
inactive: [1] 0.181 | [2] 0 | [3] -0.037 | entinostat -0.206 | citarinostat 0.094 | silmitasertib -0.154 | [4] -0.127 | [5] -0.035

DCP2 (UniProt Q8IU60)
inactive: [1] -0.076 | [2] 0.009 | [6] -0.079 | entinostat 0.048 | [4] 0.048

DCAF10 (UniProt Q5QP82)
active: [5] 0.357
inactive: [1] -0.018 | [2] -0.02 | [3] 0.026 | [6] 0.033 | entinostat -0.021 | vorinostat -0.015 | citarinostat 0.08 | silmitasertib 0.122 | [4] -0.028

DDX11 (UniProt Q96FC9)
inactive: [1] -0.1 | [2] -0.099 | [3] -0.061 | [6] 0.032 | entinostat -0.009 | silmitasertib 0.191 | [4] -0.007

EEF1A1 (UniProt P68104)
inactive: [1] -0.046 | [2] 0.084 | [3] 0.091 | [6] 0.191 | entinostat -0.017 | citarinostat -0.04 | silmitasertib -0.11 | [4] 0.023 | [5] 0.07

CTSZ (UniProt Q9UBR2)
inactive: [1] -0.029 | [2] -0.005 | [6] 0.044 | entinostat -0.023 | vorinostat 0.013 | citarinostat 0.019 | silmitasertib 0.008 | [4] -0.047 | [5] 0.006
active: [3] -0.511

CTSC (UniProt P53634)
UniProt P53634, sequence (P53634 whole entry, looked up): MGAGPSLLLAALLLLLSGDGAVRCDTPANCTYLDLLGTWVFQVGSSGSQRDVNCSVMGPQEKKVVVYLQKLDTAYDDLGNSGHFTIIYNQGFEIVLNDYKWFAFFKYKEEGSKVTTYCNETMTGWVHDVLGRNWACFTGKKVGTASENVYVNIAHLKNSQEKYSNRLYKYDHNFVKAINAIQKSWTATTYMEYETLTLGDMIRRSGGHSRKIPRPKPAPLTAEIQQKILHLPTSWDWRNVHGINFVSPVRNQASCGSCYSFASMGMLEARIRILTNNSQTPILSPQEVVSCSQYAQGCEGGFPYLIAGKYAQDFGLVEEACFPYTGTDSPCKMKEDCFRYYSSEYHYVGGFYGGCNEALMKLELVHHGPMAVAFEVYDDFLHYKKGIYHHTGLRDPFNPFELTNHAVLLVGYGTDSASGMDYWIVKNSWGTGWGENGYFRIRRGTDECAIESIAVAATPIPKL
inactive: [1] 0.019 | [2] -0.015 | [3] -0.11 | [6] 0.086 | entinostat -0.053 | vorinostat -0.016 | citarinostat 0.015 | silmitasertib -0.053 | [4] -0.057 | [5] 0.063

EIF3J isoform 2 (UniProt O75822)
UniProt O75822, sequence (O75822 whole entry, looked up): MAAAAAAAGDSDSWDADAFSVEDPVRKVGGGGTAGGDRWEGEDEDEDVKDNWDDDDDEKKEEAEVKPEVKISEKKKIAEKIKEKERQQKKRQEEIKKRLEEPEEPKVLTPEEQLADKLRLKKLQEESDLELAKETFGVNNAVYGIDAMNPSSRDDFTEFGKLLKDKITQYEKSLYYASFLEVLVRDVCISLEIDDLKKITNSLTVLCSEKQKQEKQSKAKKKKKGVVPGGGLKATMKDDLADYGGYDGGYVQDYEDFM
inactive: [1] -0.094 | [2] -0.197 | [3] -0.102 | [6] 0.023 | entinostat -0.041 | silmitasertib -0.11 | [4] 0.002

DHRS13 (UniProt Q6UX07)
inactive: [1] 0.182 | [2] -0.012 | [3] 0.102 | [6] 0.156 | entinostat 0.043 | vorinostat -0.013 | citarinostat 0.1 | silmitasertib 0.087 | [5] -0.06

FAM193B (UniProt Q96PV7)
inactive: [1] 0.22 | [2] -0.053 | [6] -0.014 | entinostat 0.25 | citarinostat 0.032 | [4] 0.149 | [5] -0.205

EZH2 isoform 2 (UniProt Q15910)
inactive: [1] 0.316 | [2] -0.004 | [3] 0.342 | [6] 0.33 | entinostat -0.039 | silmitasertib 0.046 | [4] -0.118

EXOC4 (UniProt Q96A65)
inactive: [1] 0.081 | [2] -0.216 | [3] -0.205 | [6] -0.051 | entinostat 0.078 | vorinostat 0.174 | citarinostat 0.16 | silmitasertib 0.091 | [4] 0.044 | [5] -0.094

DTWD1 (UniProt Q8N5C7)
inactive: [1] -0.001 | [2] 0.014 | [3] -0.147 | [6] -0.04 | entinostat 0.063 | citarinostat -0.001 | silmitasertib -0.004 | [4] 0.014 | [5] -0.064
active: vorinostat 0.246

DBR1 (UniProt Q9UK59)
active: vorinostat -0.215
inactive: [1] 0.002 | [2] -0.017 | [3] -0.002 | [6] 0.052 | entinostat -0.023 | citarinostat 0.014 | silmitasertib -0.012 | [4] -0.004 | [5] -0.072

CUX1 isoform 2 (UniProt Q13948)
UniProt Q13948, sequence (Q13948 whole entry, looked up): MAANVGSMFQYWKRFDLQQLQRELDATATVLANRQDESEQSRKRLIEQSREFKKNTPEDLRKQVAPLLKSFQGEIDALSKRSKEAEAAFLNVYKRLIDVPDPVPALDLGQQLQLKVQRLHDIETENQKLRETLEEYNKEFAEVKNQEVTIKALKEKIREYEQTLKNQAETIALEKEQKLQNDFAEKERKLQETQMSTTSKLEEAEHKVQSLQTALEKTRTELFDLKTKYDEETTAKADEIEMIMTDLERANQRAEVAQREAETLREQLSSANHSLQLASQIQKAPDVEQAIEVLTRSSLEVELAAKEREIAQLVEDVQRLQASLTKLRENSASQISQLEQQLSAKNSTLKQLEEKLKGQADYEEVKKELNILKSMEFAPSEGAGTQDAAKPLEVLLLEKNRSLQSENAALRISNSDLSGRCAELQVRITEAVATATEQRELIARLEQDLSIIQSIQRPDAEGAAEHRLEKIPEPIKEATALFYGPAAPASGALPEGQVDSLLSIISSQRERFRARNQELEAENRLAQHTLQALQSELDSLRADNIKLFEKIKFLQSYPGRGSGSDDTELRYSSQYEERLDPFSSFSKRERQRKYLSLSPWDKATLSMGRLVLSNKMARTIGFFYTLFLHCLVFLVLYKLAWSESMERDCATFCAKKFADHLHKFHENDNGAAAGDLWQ
inactive: [1] -0.027 | [2] -0.031 | [3] -0.033 | [6] -0.026 | vorinostat 0.076 | citarinostat 0.137 | silmitasertib -0.016 | [4] -0.047 | [5] -0.03
active: entinostat 0.343

DAXX (UniProt Q9UER7)
inactive: [1] 0.093 | [2] -0.103 | [6] -0.08 | entinostat -0.099 | vorinostat 0.034 | citarinostat 0.075 | [5] -0.076

CYB561A3 isoform 2 (UniProt Q8NBI2)
inactive: [1] -0.019 | [2] -0.075 | [3] -0.066 | entinostat -0.004 | vorinostat -0.254 | citarinostat -0.081 | silmitasertib 0.04 | [5] 0.035

EDEM2 (UniProt Q9BV94)
inactive: [1] 0.004 | [2] -0.108 | [3] -0.054 | [6] -0.039 | entinostat -0.003 | vorinostat 0.001 | silmitasertib 0.027 | [4] -0.029

ELAC1 (UniProt Q9H777)
UniProt Q9H777, sequence (Q9H777 whole entry, looked up): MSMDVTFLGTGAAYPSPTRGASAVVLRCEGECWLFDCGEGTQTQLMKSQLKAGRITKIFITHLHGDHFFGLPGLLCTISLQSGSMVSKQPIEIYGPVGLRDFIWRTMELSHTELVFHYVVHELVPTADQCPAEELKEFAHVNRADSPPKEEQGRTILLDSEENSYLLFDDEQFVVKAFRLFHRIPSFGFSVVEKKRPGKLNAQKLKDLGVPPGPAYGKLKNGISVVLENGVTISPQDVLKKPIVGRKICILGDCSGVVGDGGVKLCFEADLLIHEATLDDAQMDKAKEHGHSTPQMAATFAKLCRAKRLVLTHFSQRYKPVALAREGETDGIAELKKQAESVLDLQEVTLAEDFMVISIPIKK
inactive: [1] 0.014 | [2] 0.053 | [6] -0.082 | entinostat -0.202 | vorinostat 0.285 | citarinostat 0.05 | [4] 0.075 | [5] -0.05

EIF3J (UniProt O75822)
inactive: [1] 0.035 | [2] -0.033 | [3] -0.072 | [6] 0.007 | entinostat 0.012 | vorinostat 0.143 | citarinostat 0.001 | silmitasertib 0.042 | [4] -0.017 | [5] 0.022

EXOC1 (UniProt Q9NV70)
UniProt Q9NV70, sequence (Q9NV70 whole entry, looked up): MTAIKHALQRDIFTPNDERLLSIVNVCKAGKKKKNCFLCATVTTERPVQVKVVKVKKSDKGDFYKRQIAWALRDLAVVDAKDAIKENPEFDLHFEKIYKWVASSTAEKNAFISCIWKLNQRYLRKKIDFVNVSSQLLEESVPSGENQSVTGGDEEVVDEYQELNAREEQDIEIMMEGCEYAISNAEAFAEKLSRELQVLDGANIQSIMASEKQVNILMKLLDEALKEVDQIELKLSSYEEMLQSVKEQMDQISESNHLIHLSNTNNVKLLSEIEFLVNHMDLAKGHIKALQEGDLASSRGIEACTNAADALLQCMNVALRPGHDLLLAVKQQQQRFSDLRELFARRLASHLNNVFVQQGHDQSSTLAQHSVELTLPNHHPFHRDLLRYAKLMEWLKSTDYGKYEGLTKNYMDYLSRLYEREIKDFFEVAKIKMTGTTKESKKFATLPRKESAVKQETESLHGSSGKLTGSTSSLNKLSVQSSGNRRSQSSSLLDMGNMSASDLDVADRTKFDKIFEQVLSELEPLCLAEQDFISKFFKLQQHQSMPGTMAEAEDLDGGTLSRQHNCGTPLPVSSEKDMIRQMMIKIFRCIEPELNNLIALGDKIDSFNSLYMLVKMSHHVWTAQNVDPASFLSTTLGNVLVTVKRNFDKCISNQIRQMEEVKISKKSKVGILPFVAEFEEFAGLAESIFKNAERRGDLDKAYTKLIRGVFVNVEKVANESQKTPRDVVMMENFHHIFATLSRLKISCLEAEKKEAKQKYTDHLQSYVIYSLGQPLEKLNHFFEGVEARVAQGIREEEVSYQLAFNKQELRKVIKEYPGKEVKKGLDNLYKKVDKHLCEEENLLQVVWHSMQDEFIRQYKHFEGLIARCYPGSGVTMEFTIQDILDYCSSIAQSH
inactive: [1] 0.043 | [2] -0.162 | [3] -0.228 | [6] -0.065 | entinostat 0.062 | vorinostat 0.082 | citarinostat 0.014 | silmitasertib 0.127 | [4] 0.069 | [5] -0.165

EIF4E2 (UniProt O60573)
inactive: [1] 0.054 | [2] -0.015 | [3] 0.085 | [6] -0.048 | entinostat 0.075 | citarinostat 0.245 | silmitasertib 0.019 | [4] 0.003 | [5] 0.079

EIF4G3 isoform 3 (UniProt O43432)
active: [5] -0.515
inactive: [1] 0.012 | [2] -0.092 | [3] -0.062 | [6] -0.016 | entinostat 0.01 | citarinostat -0.114 | silmitasertib 0.146

CTSH (UniProt P09668)
UniProt P09668, sequence (P09668 whole entry, looked up): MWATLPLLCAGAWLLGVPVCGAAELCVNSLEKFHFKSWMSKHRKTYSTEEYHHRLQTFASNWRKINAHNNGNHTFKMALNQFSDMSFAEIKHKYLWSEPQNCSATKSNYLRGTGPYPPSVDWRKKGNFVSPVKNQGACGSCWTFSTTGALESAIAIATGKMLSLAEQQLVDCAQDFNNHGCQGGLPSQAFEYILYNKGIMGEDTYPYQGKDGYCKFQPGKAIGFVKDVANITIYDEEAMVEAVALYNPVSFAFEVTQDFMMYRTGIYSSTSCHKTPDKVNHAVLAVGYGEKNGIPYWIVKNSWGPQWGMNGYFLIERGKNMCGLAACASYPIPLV
inactive: [1] 0.012 | [2] 0.029 | [3] 0.032 | [6] 0.04 | entinostat -0.002 | vorinostat -0.01 | citarinostat -0.02 | silmitasertib 0.005 | [4] 0.022 | [5] 0.197

EDC4 (UniProt Q6P2E9)
UniProt Q6P2E9, sequence (Q6P2E9 whole entry, looked up): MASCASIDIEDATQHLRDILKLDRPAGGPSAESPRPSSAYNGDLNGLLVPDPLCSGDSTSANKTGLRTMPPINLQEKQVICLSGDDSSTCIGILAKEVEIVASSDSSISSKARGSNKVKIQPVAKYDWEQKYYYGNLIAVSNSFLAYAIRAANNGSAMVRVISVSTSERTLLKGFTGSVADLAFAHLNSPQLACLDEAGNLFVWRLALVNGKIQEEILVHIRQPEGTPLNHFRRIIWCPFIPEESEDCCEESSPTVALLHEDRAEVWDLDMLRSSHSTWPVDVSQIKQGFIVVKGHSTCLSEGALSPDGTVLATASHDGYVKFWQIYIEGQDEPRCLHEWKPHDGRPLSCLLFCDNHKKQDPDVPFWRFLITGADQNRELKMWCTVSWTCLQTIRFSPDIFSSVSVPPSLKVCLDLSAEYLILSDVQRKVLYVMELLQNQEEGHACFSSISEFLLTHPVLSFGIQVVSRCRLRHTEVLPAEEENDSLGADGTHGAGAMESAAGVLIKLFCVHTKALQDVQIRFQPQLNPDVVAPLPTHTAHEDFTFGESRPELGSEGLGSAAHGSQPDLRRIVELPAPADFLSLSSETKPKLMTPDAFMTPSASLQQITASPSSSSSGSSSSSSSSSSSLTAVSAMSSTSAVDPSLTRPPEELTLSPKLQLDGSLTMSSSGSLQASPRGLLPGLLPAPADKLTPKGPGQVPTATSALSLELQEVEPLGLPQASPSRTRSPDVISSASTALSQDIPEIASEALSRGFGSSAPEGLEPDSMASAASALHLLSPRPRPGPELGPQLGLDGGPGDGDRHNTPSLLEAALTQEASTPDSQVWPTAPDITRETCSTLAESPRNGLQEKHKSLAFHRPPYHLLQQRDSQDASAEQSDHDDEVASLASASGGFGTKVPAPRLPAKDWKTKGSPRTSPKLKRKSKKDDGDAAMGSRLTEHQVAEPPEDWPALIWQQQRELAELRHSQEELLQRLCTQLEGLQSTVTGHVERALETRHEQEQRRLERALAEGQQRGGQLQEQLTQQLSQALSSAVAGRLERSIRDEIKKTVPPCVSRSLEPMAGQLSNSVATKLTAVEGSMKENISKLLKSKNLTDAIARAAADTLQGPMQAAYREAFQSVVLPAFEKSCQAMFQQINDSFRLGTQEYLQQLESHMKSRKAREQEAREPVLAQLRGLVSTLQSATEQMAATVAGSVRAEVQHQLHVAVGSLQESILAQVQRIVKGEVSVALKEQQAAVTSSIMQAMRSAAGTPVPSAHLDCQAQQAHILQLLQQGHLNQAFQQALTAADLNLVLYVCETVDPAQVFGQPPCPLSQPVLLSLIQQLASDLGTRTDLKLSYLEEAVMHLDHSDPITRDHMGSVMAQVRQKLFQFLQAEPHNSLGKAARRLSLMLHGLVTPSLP
inactive: [1] -0.06 | [2] -0.024 | [3] -0.026 | [6] -0.082 | entinostat 0.026 | vorinostat -0.023 | citarinostat 0.035 | silmitasertib -0.05 | [4] -0.066
active: [5] -0.253

FAM117A (UniProt Q9C073)
UniProt Q9C073, sequence (Q9C073 whole entry, looked up): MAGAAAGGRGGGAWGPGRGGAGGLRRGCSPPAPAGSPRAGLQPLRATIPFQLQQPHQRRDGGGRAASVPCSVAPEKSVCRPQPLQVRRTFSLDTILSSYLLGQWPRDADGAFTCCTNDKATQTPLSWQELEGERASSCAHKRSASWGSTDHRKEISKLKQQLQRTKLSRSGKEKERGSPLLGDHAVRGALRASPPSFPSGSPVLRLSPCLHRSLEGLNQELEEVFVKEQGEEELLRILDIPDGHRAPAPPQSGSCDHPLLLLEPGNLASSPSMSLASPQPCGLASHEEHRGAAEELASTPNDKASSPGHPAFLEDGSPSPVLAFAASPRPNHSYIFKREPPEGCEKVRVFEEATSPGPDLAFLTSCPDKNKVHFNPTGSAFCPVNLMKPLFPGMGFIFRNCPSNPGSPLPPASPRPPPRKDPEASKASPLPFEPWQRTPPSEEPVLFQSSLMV
inactive: [1] -0.135 | [2] 0 | [3] -0.05 | [6] -0.03 | entinostat 0.046 | vorinostat -0.011 | citarinostat 0.043 | [4] 0.038
active: silmitasertib -0.422 | [5] -0.251

DHX40 (UniProt Q8IX18)
inactive: [1] -0.093 | [2] -0.036 | [3] -0.157 | [6] -0.042 | entinostat -0.004 | vorinostat -0.097 | citarinostat 0.081 | silmitasertib -0.027 | [4] -0.116 | [5] -0.04

DDX5 (UniProt P17844)
inactive: [1] -0.139 | [2] -0.032 | [3] -0.21 | [6] -0.135 | entinostat 0.067 | vorinostat 0.073 | citarinostat 0.072 | silmitasertib -0.088 | [4] -0.158 | [5] -0.039

EVC2 (UniProt Q86UK5)
inactive: [1] -0.074 | [2] -0.129 | [3] 0.013 | [6] -0.268 | entinostat 0.004 | vorinostat -0.071 | citarinostat 0.024 | silmitasertib -0.042 | [4] 0.024 | [5] -0.114

DENND10 (UniProt Q8TCE6)
inactive: [1] 0.018 | [2] 0 | [3] -0.089 | [6] -0.069 | entinostat -0.076 | citarinostat 0.07 | silmitasertib 0.037 | [4] 0.073 | [5] 0.054

— the supplement of paper PMC10849652
